Screening data deposited in PubChem by several laboratories.
In the library only some 3% were active in any assay of this set; here they are far more common.
Mot1-301 SUMO: yeast Mot1-301 growth rescue at high temperature, primary screen, SUMOylation pathway inhibitor project, S. cerevisiae, ATP luminescence, 38.5C; S. cerevisiae Mot1-301 growth rescue; percent above DMSO median, 100 means doubled; growth rescue, % at 18.8 µM; hit rate 1% among 320,000;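 active = every valid replicate shows activation above 250% relative to neutral control wells; inactive = the rest, any valid replicate at or below 250%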
CHT allo act: CHT positive allosteric modulators, primary screen, cell-based, membrane potential dye, choline EC20. High affinity choline transporter 1 (Homo sapiens), Q9GZV3. CHT-expressing cells; stronger effect = higher value; LV-AA mutant CHT in HEK293 cells. B-score at 10 µM. hit rate 0.49% among 310,000;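 active = initial fluorescence not abnormally high and integrated response B-score, plate-corrected, over 3 SD above library mean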
Target sequence (Q9GZV3 whole entry, looked up): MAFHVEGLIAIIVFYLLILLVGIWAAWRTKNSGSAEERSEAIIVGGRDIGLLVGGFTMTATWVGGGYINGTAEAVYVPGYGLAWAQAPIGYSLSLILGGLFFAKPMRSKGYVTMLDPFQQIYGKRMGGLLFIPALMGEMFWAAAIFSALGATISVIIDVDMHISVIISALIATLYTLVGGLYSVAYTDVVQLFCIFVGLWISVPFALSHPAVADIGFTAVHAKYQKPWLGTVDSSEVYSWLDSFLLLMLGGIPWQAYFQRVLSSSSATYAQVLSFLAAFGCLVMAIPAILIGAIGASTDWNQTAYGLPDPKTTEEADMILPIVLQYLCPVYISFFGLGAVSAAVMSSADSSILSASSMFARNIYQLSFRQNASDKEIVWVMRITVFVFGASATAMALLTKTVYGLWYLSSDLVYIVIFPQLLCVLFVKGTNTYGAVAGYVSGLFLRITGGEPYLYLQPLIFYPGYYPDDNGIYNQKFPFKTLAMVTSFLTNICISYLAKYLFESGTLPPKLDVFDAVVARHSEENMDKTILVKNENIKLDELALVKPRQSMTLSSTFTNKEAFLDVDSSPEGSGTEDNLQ
NALP1 yeast inh: NALP1 inflammasome inhibitors in reconstituted yeast, colorimetric, S. cerevisiae, triplicate retest. S. cerevisiae NALP1/ASC/caspase-1 growth, X-gal OD620, 72 h. AID 2071, 2009. inhibition, % at 10 µM. hit rate 0.61% among 280,000; in the data active = inhibition mostly above about 24%, no sharp cut-off; inactive = mostly below about 32%
CHT block: inhibitors of human choline transporter CHT; High affinity choline transporter 1 (Homo sapiens), Q9GZV3; hit rate 0.86% among 310,000; AID 488975, 2010; B-score at 10 µM; CHT-expressing cells, membrane potential dye, choline response; stronger effect = lower value;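 active = B-score over 3 SD under the library average, and starting fluorescence ratio not unusually high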;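 also: choline stimulus applied at its EC90 after an EC20 pre-addition; B-score computed on integrated fluorescence ratio after choline addition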
A1 inh: caspase 3/7 activation in MEF A1-2A-BIM cells, primary screen, A1 inhibitor project, cell-based, luminescence, HTS. Caspase-Glo 3/7 luminescence, 3 h; percent of clofoctol response, vehicle zero. hit rate 0.066% among 330,000. caspase activation, % (concentration not given with the values);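 active = over half of replicate activation scores above 10%, or exactly half above 10 with the replicate mean above 10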
NALP3 yeast inh: NALP3 inflammasome inhibitors in reconstituted yeast, primary screen, luminescence, uHTS. Yeast reconstituted NLRP3/ASC/caspase-1, beta-gal luminescence, 24 h. inhibition, % at 10 µM. hit rate 0.39% among 330,000;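 active = inhibition of 50% or more; inactive = inhibition below 50%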
CHT block conf: CHT inhibitors, confirmation, cell-based, membrane potential dye, duplicate | shares compounds with CHT block | CHT-expressing cells, choline membrane potential dye; LV-to-AA substituted CHT, HEK293 cells | CHT activity remaining % of control (stronger effect = lower value), % at 10 µM | hit rate 70% among 2,400 | AID 493221, 2011;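 active = choline transporter activity left, mean of duplicates at 10 µM, below buffer-only control mean minus 3 SD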;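 also: depolarization triggered by choline at its EC90 following an EC20 pre-addition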
HEK293 CHT ctr: membrane potential effects in parental HEK293, counter-screen for CHT inhibitor project, cell-based, membrane potential dye. shares compounds with CHT block. choline response; active = decrease or increase beyond buffer ±3SD. membrane potential ratio readout (active if shifted either direction beyond buffer ±3SD; no single direction) at 10 µM. hit rate 4% among 2,400;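 also: parental cells lack the transporter so any hit is non-specific; ratio is peak minus trough fluorescence over baseline after EC90 choline challenge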
Hits are given with their value; - = inactive; . = no result given.

SMILES | Mot1-301 SUMO | CHT allo act | NALP1 yeast inh | CHT block | A1 inh | NALP3 yeast inh | CHT block conf | HEK293 CHT ctr
CCC(C)n1c(=N)c(C#N)cc2c(=O)n3cc(C)ccc3nc21 (configuration not stated) | - | - | - | - | - | - | . | .
CC(C)(C)c1cc(C(F)(F)F)nc(SCCCNC(=O)c2ccco2)n1 | - | - | - | -5.5 | - | - | - | -
CCOc1[nH]c(/N=C/c2ccco2)c(C#N)c1C#N | - | - | - | -5.1 | - | - | 53% | -
CN(C)S(=O)(=O)c1ccc(C(=O)Nc2ccccc2C(=O)NCCCN2CCOCC2)cc1 | - | . | . | . | - | - | . | .
O=C(Cc1ccc(S(=O)(=O)N2CCOCC2)s1)Nc1ccc(N2CCOCC2)cc1 | - | - | - | -5.1 | - | - | - | -
Cc1cc(SCC(=O)NCC(c2cccs2)N2CCOCC2)c(C)cc1Br (configuration not stated) | - | - | . | - | - | - | . | .
CCCC(=O)Nc1cccc(NC(=O)c2ccc([N+](=O)[O-])cc2Cl)c1 | - | - | - | -6.56 | - | - | 61.3% | -
Cc1cccc(CC(Cc2nc3ccccc3[nH]2)c2nc3ccccc3[nH]2)c1 (configuration not stated) | . | - | - | -9 | - | - | 59% | -
Cn1c(-c2sc3ccccc3c2Cl)n[nH]c1=S | - | - | - | -5.1 | - | - | 50% | -
Cc1ccc(S(=O)(=O)Nc2nc3ccccc3nc2N2CCOCC2)cc1 | - | . | . | . | - | - | . | .
O=C(Nc1ccc(S(=O)(=O)NC2=NCCCCC2)cc1)C1COc2ccccc2O1 (configuration not stated) | - | - | . | -5.11 | - | - | 40.0% | -
CC(=O)c1ccc(NC(=O)Oc2ccccc2)cc1 | - | - | - | - | - | - | . | .
O=C(N/N=C/c1ccsc1)c1c[nH]c2ccccc12 | - | - | - | -7 | - | - | 69% | -
COc1ccc(NC(=O)CN2CCN(C(=S)NC3CCCC3)CC2)cc1 | - | - | . | -6.3 | - | - | - | -
CC1CN(S(=O)(=O)c2cccc(C(=O)Nc3ccc(S(=O)(=O)NC4=NCCCCC4)cc3)c2)CC(C)O1 (configuration not stated) | - | - | . | - | - | - | . | .
Cc1ccc(NS(=O)(=O)c2cc(Br)cnc2N)c(Cl)c1 | - | - | - | - | - | - | . | .
COc1ccc(CN(C(=O)c2cccs2)c2ccccc2)cc1 | - | - | - | - | - | - | . | .
O=C(Cn1ncc2c1-c1ccccc1OC2)N(Cc1ccco1)C1CCCCC1 | - | - | - | -4.9 | - | - | - | -
CC(=O)NS(=O)(=O)c1ccc(NC(=S)NC(=O)CC(C)C)cc1 | - | - | - | - | - | - | . | .
CCCN(CC(=O)Nc1ccc(F)c(F)c1F)C(=O)Cn1c(=O)cnc2ccccc21 | - | - | . | -11 | - | - | 8.6% | -
O=C(C1CCCN(c2ncnc3c2nc2n3CCCCC2)C1)N1CCN(c2cccc(Cl)c2)CC1 (configuration not stated) | - | - | - | -10 | - | - | 47% | -
COc1ccc(CNc2ncnc3sccc23)cc1 | - | - | - | - | - | - | . | .
Cc1ccccc1NC(=O)c1ccc(F)c(S(=O)(=O)NCC2CCCO2)c1 (configuration not stated) | - | - | - | -7.68 | - | - | 20.8% | -
COc1ccc2nc(Cl)c(/C=N/Nc3ccccn3)cc2c1 | - | - | - | - | - | - | . | .
